IDE cell activ = human IDE activators in live cells, primary screen, fluorescence polarization, HEK cells, FAbeta-B substrate; activation, % at 5.96 µM; hit rate 0.073% among 340,000; FAbeta-B cleavage; 0% vehicle, 100% cell-free pure enzyme wells;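 active = activation above the mean of all tested compounds plus 3 SD, set per screening campaign, cut at about 17% in these data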
cardiac RTF act = cardiac RTF calcium sensitivity activators, primary screen, biochemical, IANBD-TnC fluorescence, EC20 calcium; Troponin I, cardiac muscle (Homo sapiens) + Troponin T, cardiac muscle (Homo sapiens) + …; IANBD-labeled TnC RTF fluorescence at EC20 calcium; 0% EC20 calcium, 100% full calcium; activation, % at 7.2 µM; hit rate 0.24% among 340,000;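 active = activation above the mean over all tested compounds plus 3 SD, cut at about 30% in these data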;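 note: rise in fluorescence read as greater calcium sensitivity of cardiac thin filaments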
IDE cell inh = human IDE inhibitors in live cells, primary screen, fluorescence polarization, HEK cells, FAbetaB substrate; Insulin-degrading enzyme (Homo sapiens), P14735; FAbetaB cleavage; inhibition, % at 5.59 µM; hit rate 0.41% among 320,000; AID 434962, 2010;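 active = percent inhibition above the average of all tested compounds plus 3 SD, set per screening campaign, cut at about 16% in these data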;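 note: IDE supplied by intact live HEK cells; FP after avidin binding of uncleaved biotin substrate so inhibition keeps polarization high; 0% = DMSO wells and 100% = 60 µM reference IDE inhibitor Ii1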
RTF Ca sens inh = cardiac RTF calcium sensitivity inhibitors, primary screen, biochemical, IANBD-TnC fluorescence, EC70 calcium | IANBD-labeled cardiac RTF, Ca2+ fluorescence | inhibition, % at 7.15 µM | hit rate 0.12% among 340,000 | AID 493244, 2011;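 active = inhibition above the mean inhibition of all tested compounds plus 3 SD, cut at about 17% in these data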;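 note: assay run at fixed EC70 calcium of 1.6 mM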
Active calls of the source: *; i = inactive; / = no result shown; + = active, no number. Shown are actives, neighbours in structure and some others; about 0.71% of the full set was active somewhere.

SMILES	IDE cell activ	cardiac RTF act	IDE cell inh	RTF Ca sens inh
CC1(C)Cc2c(cnn2-c2cccc(F)c2)C(NC(=O)CSc2ccncc2)C1 (configuration not stated)	-1	-2	-3	3
CCN(CC)c1ccc2cc(S(=O)(=O)c3ccc(Cl)cc3)c(=O)oc2c1	-18	253*	6	-291
Cc1cc(F)ccc1S(=O)(=O)N(CC(=O)N1CCOCC1)CC(=O)N1CCOCC1	-5	3	7	2
Cc1ccc2[nH]c(C)c(/C=C/c3cc[n+](C)cc3)c2c1	-31	154*	/	-159
O=C1S/C(=C\c2ccc(N3CCOCC3)o2)C(=O)N1Cc1ccc(F)cc1	-29	50*	7	-40
COC(=O)c1ccc(CS(=O)(=O)c2ccc(F)cc2)o1	-2	32*	5	-3
CC1CCN(c2ccc3c(c2)S(=O)(=O)c2cccc(C(=O)NC4CCCCC4)c2C3=O)CC1	-8	33*	6	-15
CCC(=O)N1c2ccc(S(=O)(=O)CCC(=O)Nc3ccc(OC)cc3OC)cc2CC1C (configuration not stated)	1	1	4	-4
CN(C)c1ccc(/C=C/c2nc3ccccc3c(=O)n2CCO)cc1	-8	38*	5	-135
COc1ccc(-n2c(O)c(/C=N/NS(=O)(=O)c3ccc(C)cc3)c3ccccc3c2=O)cc1OC	-32	59*	5	-75
Cc1ccsc1C1C=C(c2cccc(Br)c2)Nc2ncnn21 (configuration not stated)	-34	46*	25*	-58
CC1(C)OC(=O)C=C[C@]2(C)[C@H]3CC[C@@]4(C)[C@H](c5ccoc5)OC(=O)[C@H]5O[C@]54[C@]3(C)C(=O)C[C@@H]12	-2	1	2	-9
NC(=O)CC(NC(=O)c1cccc(Br)c1)c1ccc(NC2CCN(Cc3ccccc3)CC2)c([N+](=O)[O-])c1 (configuration not stated)	-4	2	-2	-1
Cc1ccc(C(=O)O)cc1-c1ccc(/C=C2\SC(=O)N(CC(=O)Nc3ccccc3)C2=O)o1	-2	4	0	2
O=c1c2c(-c3ccccc3)csc2nc2c3ccccc3c(NCCN3CCOCC3)nn12	18*	6	/	4
COc1ccc(F)c(CN2CCC(n3nccc3NC(=O)CCCc3ccccc3)CC2)c1	4	1	1	0
O=C(O)c1ccccc1NC(=O)C1CCN(S(=O)(=O)c2cccc3nsnc23)CC1	32*	-5	-22	-2
Cn1c(CN2CCOCC2)nnc1SCC(=O)Nc1ccc([N+](=O)[O-])cc1O	24*	0	-16	-9
COc1ccccc1-c1nnc(SCC(=O)c2c(N)n(C3CC3)c(=O)[nH]c2=O)o1	4	5	0	-3
O=C(C1=C(O)C(=O)N(CCN2CCOCC2)C1c1cccc(F)c1)c1cc2ccccc2o1 (configuration not stated)	5	-4	-1	3
CC(=O)N/N=C/c1cc(C)n(-c2ccc(Br)cc2)c1C	-3	-4	-2	-18
COc1cccc2c1C(=O)c1c(O)c3c(c(O)c1C2=O)C[C@@](O)(C(=O)CO)C[C@@H]3O[C@H]1C[C@H](N)[C@@H](O)[C@H](C)O1	-9	120*	2	-152
CN(C)S(=O)(=O)n1cc(/C=C(\NC(=O)c2ccccc2Cl)C(=O)NCCN2CCOCC2)c2ccccc21	-2	-1	1	-14
O=C(CCN1C(=O)/C(=C/c2ccc(F)cc2)SC1=S)NNC(=O)c1cccnc1	1	2	8	-3
Cc1cccc(NC(=O)CSc2nnc(CN3CCOCC3)n2C)c1C	-6	9	6	-11
SMILES	IDE cell activ	cardiac RTF act	IDE cell inh	RTF Ca sens inh
CCN1CCN(c2c(/C=C3\SC(=S)N(Cc4ccco4)C3=O)c(C)c(C#N)c(=O)n2C)CC1	-62	62*	66*	-85
O=[N+]([O-])c1cccc(Cl)c1NCCNc1ncc(C(F)(F)F)cc1Cl	73*	2	7	-5
CN1CCN(C2=CC3=CC(=C(C#N)C#N)CCC3CC2)CC1 (configuration not stated)	13	+	/	i
CC1=Nc2ccccc2/C1=C\c1nc(-c2ccc(C(F)(F)F)cc2)oc1O	-10	156*	4	-45
O=C(Nc1ccc(F)cc1)Nc1nnc(-c2ccccc2)o1	3	-4	3	-2
Cc1cc(Br)c2c(c1)C(O)(N1CCCCC1C)C(=O)N2 (configuration not stated)	2	30*	-2	-3
O=S(=O)(O)c1ccc(N2N=C(c3ccccc3)CC2c2ccccc2)cc1 (configuration not stated)	-2	-4	2	-9
CCC1(c2ccccc2)NC(=O)N(CC(=O)Nc2ccc(OC)nc2)C1=O (configuration not stated)	2	61*	-6	-80
CCCCN1C(=O)/C(=C/C=C2\Oc3ccccc3N2CC)SC1=S	-150	186*	/	-241
COc1ccc(-c2noc(CN3CCN(C(=O)c4cccs4)CC3)n2)c(OC)c1OC	7	-1	5	-3
Cc1ccc(NC(=O)CCc2nnc3ccc(N4CCC5(CC4)OCCO5)nn23)cc1F	2	2	9	-2
c1ccc2c(c1)CCCN2Cc1nnc2n1CCCCC2	2	37*	-1	-54
CCN(CC)c1ccc(-c2sc(Nc3ccccc3)n[n+]2-c2ccc(F)cc2)cc1	-7	31*	2	-25
CCC1Oc2ccc(C)cc2N(CC(=O)NCC2CCCO2)C1=O (configuration not stated)	2	-1	-1	-25
NS(=O)(=O)c1ccc(N2N=C(c3ccccc3)CC2c2ccccc2)cc1 (configuration not stated)	-1	43*	0	-48
COc1ccc(-c2nn(-c3ccccc3)cc2C(=O)NC2CCC(C)CC2)cc1 (configuration not stated)	4	0	-5	-4
COc1cc(C2Nc3cccc4cccc(c34)N2)ccc1O	19*	-3	-1	1
CCn1c(C)cc(/C=C2/SC(=S)NC2=O)c1C	3	-3	5	6
CN1CC=C2C(C#N)=C(N)C(C#N)(C#N)[C@H](c3cccs3)[C@H]2C1	4	41*	12	-86
COc1cc(C(=O)c2cocc2C(=O)c2ccc3c(c2)OCO3)cc(OC)c1OC	2	2	-5	-5
N=C1/C(=C\c2coc3ccc(O)cc3c2=O)C(=O)N=C2SC=CN12	-22	152*	14	-218
CC1CCN(c2ccc3c(c2)S(=O)(=O)c2cccc(C(=O)NCc4ccc(F)cc4)c2C3=O)CC1	-7	105*	6	3
COc1ccccc1N1CCN(S(=O)(=O)CCNC(=O)CC2CCCCC2)CC1	-3	0	4	-1
COc1cc(C(C)=NNC(=O)c2ccncc2)ccc1O	1	-1	/	-3
Cc1cc(O)c(C(C)C)cc1N=Cc1ccc(N(C)C)cc1	-1	-4	/	-4
CCOC(=O)C1Nc2ccccc2C2C(O)C(O)CC12 (configuration not stated)	13	80*	-2	-73
S=C(Nc1ccc(-c2nc3ccccc3[nH]2)cc1)Nc1cccnc1	0	4	2	1
CCCOc1cc(N)ccc1C(=O)OCCN(CC)CC	-7	5	6	12
CC(C)/C=C/C(=O)N1CCCC(N2CCN(c3ccccc3F)CC2)C1 (configuration not stated)	1	-7	2	-1
